# Source: PubChem BioAssay (NCATS)
# “And” between values parts separate entries of the source, which are not always exact repeats. Identical values can stand only once. Records with an inconclusive call do not appear. Unmarked numbers belong to inactive results. The source made the active and inactive calls. Calls follow the shape of the dose curve; as a rule, active = well fitted cell-killing curve with a large enough effect; inconclusive = small, poorly fitted or top-dose-only effect; inactive = flat fitted curve, though single readings scatter.
# Assay: Cellular viability qHTS for adrenocortical cancer (ACC) cell line SW-13 (AID 1963989); also: nearly all actives have a fitted effect of over 65% in size;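 as to activity (max response): cells grown in serum-free medium with ITS supplement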
# Settings: SW-13 ACC cells viability, CellTiter-Glo, 48 h; activity (max response): active compounds read low
# Source text: PI: Naris Nilubol, MD Surgical Oncology Program, National Cancer Institute (NCI) National Institute of Health (NIH), Bethesda, Maryland Adrenocortical cancer (ACC) is a rare malignancy with poor survival outcomes and few treatment options. Currently, mitotane is the only FDA-approved therapy for ACC. Although adjuvant radiation therapy is rarely utilized, it has the potential to improve survival in select cases. Through a quantitative high-throughput drug screen (qHTS), we identified auranofin (AF), a thioredoxin reductase (TXNRD) inhibitor, as a promising candidate drug. This study aims to evaluate whether AF can enhance the efficacy of radiation therapy in the treatment of ACC. Two human ACC cell lines, SW-13 and NCI-H295R, were screened using the National Center for Advancing Translational Sciences (NCATS) Pharmaceutical Collection (NPC) and the Mechanism Interrogation PlatE (MIPE) library (~4,991 compounds). CellTiter-Glo (Cat # G7570, Promega, Madison, WI) was utilized to measure cell viability. Described herein are the results of the corresponding viability assay.
# PROTOCOL TABLE (as described by Inglese J, Shamu CE and Guy RK. 2007) SEQUENCE No. (e.g., 1, 2, 3, etc.); […] (e.g., Cells, Incubation, Reagent, etc.); VALUE; DESCRIPTION. 1; Cells; 5 uL; white, solid-bottom, 1536-well tissue-culture treated plates. 2; Time; overnight culture at 37C with 5% CO2. 3; Compounds and control; 23 nL; Kalypsis pin tool (Wako USA) equipped with a 1536-well pin head to transfer to the assay plates. 4; Time; 48 hours; 37C with 5% CO2. 5; Reagent; 4 uL; CellTiter-Glo luminescent substrate mix. 6; Time; 20 min at room temperature. 7; Detection; Luminescence; ViewLux plate reader NOTES (numbers refer to Sequence numbers above) 1. SW13 cells were harvested from a T175 flask and resuspended in ITS-supplemented DMEM serum-free medium at a concentration of 300 000 cells/mL. Then 5 uL of resuspended cells were dispensed into each well of white, solid-bottom, 1536-well tissue-culture-treated plates using a multidrop combi dispenser. The plates were covered with stainless steel gasket lids. 2-3. The plates were cultured overnight at 37C with 5% CO2. Twenty-three nL of compounds (eight selected concentrations from the NPC / MIPE) or positive control (10 mM stock of bortezomib) in DMSO was transferred to each well of the assay plate using a pin tool (Kalypsys, San Diego, CA, USA). The final concentration of the compounds in the 5 uL assay volume ranged from 0.5 nM to 46 uM. 4-6. After 48 hours of incubation at 37C and 5% CO2, 4 uL of CellTilter-Glo luminescent substrate mix (Promega, Madison, WI, USA) was added to each well. Then the plates were incubated for 20 minutes at room temperature. 7. After incubation, luminescence was measured using a ViewLux plate reader (PerkinElmer, Waltham, MA, USA) with a clear filter was used to measure the number of metabolically competent cells. To determine compound activity in the qHTS assay, the titration-response data for each sample was plotted and modeled by a four-parameter logistic fit yielding IC50 and efficacy (maximal response) values. […] REFERENCES: Inglese J, Shamu CE and Guy RK, Reporting data from high throughput screening of small molecule libraries, Nature Chemical Biology, 2007, 3(8): 438-441. doi.org/10.1038/nchembio0807-438.
# % is scaled to controls: 0 for no effect and ±100 for the full control effect.
SMILES,activity (max response),Potency
CN1C(=O)CN=C(c2ccccc2)c2cc([N+](=O)[O-])ccc21,6.26%,
NC(=O)c1cc([N+](=O)[O-])cc([N+](=O)[O-])c1,-5.23%,
Cc1ccc(S(=O)(=O)N[C@@H](CCCCN)C(=O)CCl)cc1,15.2%,
Oc1ccc(Cl)cc1,10.2%,
CC(C(=O)c1ccccc1)N(C)C (stereo not given),8.81%,
c1ccc2c(c1)sc1ccccc12,0.898%,
CC(C)CC(N(C)C)C1(c2ccc(Cl)cc2)CCC1 (stereo not given),-12.4%,
CCC1(CC)C(=O)NC(=O)NC1=O,-9.27%,
O=C(Oc1ccc([N+](=O)[O-])cc1)N1CCC(C(O)(c2ccc3c(c2)OCO3)c2ccc3c(c2)OCO3)CC1,5.03%,
CCC1(CCC(C)C)C(=O)NC(=O)NC1=O,0.531%,
COC(=O)C(Cl)C(=O)OC,-3.15%,
C=CCC1(C(C)CC)C(=O)NC(=O)NC1=O (stereo not given),0.393%,
CC(C)C(Br)C(=O)NC(N)=O (stereo not given),-7.38%,
COP(=S)(OC)Oc1ccc(Sc2ccc(OP(=S)(OC)OC)cc2)cc1,9.16%,
Nc1ccc(Cl)cc1C(=O)c1ccccc1F,-12.6%,
CCC(=O)O[C@H]1CC[C@H]2[C@@H]3CCC4=CC(=O)CC[C@]4(C)[C@H]3CC[C@]12C,-15%,
CC1=C(O)C(=O)C=C2C1=CC=C1[C@@]2(C)CC[C@@]2(C)[C@@H]3C[C@](C)(C(=O)O)CC[C@]3(C)CC[C@]12C,,4.47 µM (active)
C[C@](O)(COc1ccc(C#N)cc1)C(=O)Nc1ccc(C#N)c(C(F)(F)F)c1,,22.4 µM (active)
CC1(C)CC(O)CC(C)(C)N1O,-2.2%,
N=c1c2c(-c3ccccc3)c(-c3ccccc3)n(Cc3ccccc3)c2ncn1C1CCC(O)CC1 (stereo not given),,17.8 µM (active)

SMILES,activity (max response),Potency
CC1(C)CC[C@]2(NC(=O)C(C)(F)F)CC[C@]3(C)[C@H](C(=O)C=C4[C@@]5(C)C=C(C#N)C(=O)C(C)(C)[C@@H]5CC[C@]43C)[C@@H]2C1,,4.47 µM (active)
CC(C)(C)c1ccc(O)cc1,9.89%,
CCOCCOC(C)=O,7.41%,
C[C@]12Cc3cn[nH]c3C[C@@H]1CC[C@@H]1[C@@H]2CC[C@@]2(C)[C@H]1CC[C@]2(C)O,-0.402% and -24.7%,
CC(C)NCC(O)c1ccccc1Cl (stereo not given),5.55%,
Cn1c(CCCCCCC(=O)NO)nc2cc(N(CCCl)CCCl)ccc21,,15.8 µM (active)
CC(C)=CCN1CC[C@@]2(C)c3cc(O)ccc3C[C@@H]1[C@@H]2C,,39.8 µM (active)
O=S(=O)(CC1CS1)c1ccc(Oc2ccccc2)cc1 (stereo not given),-6.36%,
COc1cc(C[C@@H](C)N)c(OC)cc1Br,-7.05%,
CCc1ccc(C2CCNCC2)cc1,-14%,
CNC(=O)Oc1cccc2ccccc12,-8.24%,
CC(=O)[C@H]1CC[C@H]2[C@@H]3CC[C@H]4C[C@H](O)CC[C@]4(C)[C@H]3C(=O)C[C@]12C,0.908%,
COCC1(CO)C(=O)C2CCN1CC2 (stereo not given),9.27%,
O=C(O)C(Cl)Cl,11.1%,
Oc1c(Br)cc(Br)cc1Br,8.39%,
NC1=NC(=O)N2CC12 (stereo not given),-7.87%,
COP(=O)(OC)C(O)C(Cl)(Cl)Cl (stereo not given),6.64%,
O=C(O)c1ccc2[nH]cc(CCCCN3CC=C(c4ccccc4)CC3)c2c1,-1.83%,
O=c1[nH]c2ccccc2n1C1CCNCC1,4.94%,
CC(C)(N)Cc1ccc(Cl)cc1,9.02%,
